High-throughput results: PubChem BioAssay, several laboratories
Hits are enriched below; roughly 2.5% of the tested compounds scored in any of these assays.
aSyn 5UTR inh – MLPCN primary screen, SNCA 5' untranslated region; alpha-synuclein 5'UTR reporter, inhibitor activity; inhibition, % (tested at 7.5 µM); 0.82% of 300,000 active; AID 1813; in the data active means inhibition above about 60%; inconclusive means no clear call, values can overlap the other calls;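 further: H4 neuroglioblastoma cells stably carrying SNCA 5'UTR luciferase fusion; 0% = DMSO wells and 100% = positive control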
Jurkat NFkB inh – lowers PMA/ionomycin-induced NF-kB signal in Jurkat cells | AID 435003 | PMA/ionomycin-induced NF-kB luciferase reporter, luminescence | 0.53% of 330,000 active | inhibition, % at 4 µM; in the data active means inhibition above about 50%
TMEM16A act – activators or potentiators of mouse TMEM16A chloride channel; Q8BHY3; HEK293 TMEM16A/YFP-H148Q/I152L, iodide quench fluorescence; hits give low values; B-score at 10 µM; 0.3% of 340,000 active;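 active means fluorescence-ratio B-score plate-corrected deviation score at least 3 library SD below zero, with starting fluorescence score within 5 deviations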;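 further: channel opened by trigger with iodide after compound preincubation; score built on the fluorescence ratio of max minus min over baseline; more negative score means more quench and so TMEM16A activation or potentiation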
697 NFkB inh – lowers PMA/ionomycin-induced NF-kB signal in 697 B cells | 697 B-cell NF-kB luciferase reporter, 16 h | inhibition, % at 4 µM | 0.33% of 330,000 active; in the data active means inhibition above about 35%
KLF5 inh – inhibitors of KLF5 expression. DLD-1 KLF5 promoter-luciferase reporter, luminescence. inhibition, % at 5 µM. 0.23% of 290,000 active;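 active means inhibition above a per-plate limit of that plate's mean compound inhibition plus 3 SD, cut at about 60% in these data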;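 further: 0% = DMSO wells and 100% = LY294002 at 200 µM; higher means less KLF5 promoter-driven luciferase light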
TMEM16A inh – blocks the mouse calcium-activated chloride channel TMEM16A | Q8BHY3 | AID 588511 | normalized B-score (activity score, 25-100; higher = stronger inhibition) at 10 µM | HEK293 TMEM16A/YFP iodide influx fluorescence, ionomycin | 1.2% of 310,000 active;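 active means ratio plate-corrected score three or more library SD toward inhibition, starting fluorescence score within five deviations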;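 further: score derived from kinetic fluorescence span divided by baseline fluorescence per well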
* hit, by the source's call; i = inactive; ? = inconclusive; nt = no result given.

SMILES	aSyn 5UTR inh	Jurkat NFkB inh	TMEM16A act	697 NFkB inh	KLF5 inh	TMEM16A inh
Clc1ccc(CN2CCN(c3ncnc4scc(-c5cccs5)c34)CC2)cc1	-4	12	i	-28	-30	25*
O=C(C/C=N/OCc1c(Cl)cccc1Cl)c1cnc(-c2ccccc2)s1	-17	-1	i	9	-12	100*
CCCCN(CC)S(=O)(=O)c1ccc(C(=O)Nc2nnc(-c3ccccc3Cl)o2)cc1	76*	-3	i	-44	-13	i
C=CCn1c(O)c2ccc(C(=O)N=NC(=O)COc3ccccc3F)cc2c1O	-3	-3	i	9	nt	i
CCN1/C(=C/c2ccc3cc(C)cc(C)c3[n+]2CC)Sc2cc(C)ccc21	nt	nt	i	nt	16	nt
CCc1ccc(-c2nc3ccc(Br)cc3c(C(=O)O)c2C)s1	8	-12	i	-3	-45	i
Cc1ccc(C(C)NC(=O)CSc2ccc(S(=O)(=O)N3CCOCC3)cn2)cc1C (stereo unspecified)	nt	nt	i	nt	nt	nt
CCCCC(=O)NC(c1ccccc1)c1ccc2cccnc2c1O (stereo unspecified)	68*	42	i	-10	96*	i
O=C(/C=C/c1ccc(F)cc1)NC(=S)NNC(=O)c1cnccn1	95*	-14	i	-61	2	i
Cc1nn(-c2ccccc2)c(C)c1/C=N/NC(=O)c1cc(-c2cccc3ccccc23)n[nH]1	-2	0	i	-21	-58	i
Cc1ccc(S(=O)(=O)N(CCC(=O)NCc2ccc(S(N)(=O)=O)cc2)c2ccccc2)cc1	nt	0	i	0	nt	nt
O=C(CN1CCC(NC(=O)c2cccc(F)c2)CC1)Nc1ccc(Br)cc1	68*	-33	i	-69	-9	i
CCC1CCCCN1S(=O)(=O)c1ccc(C(=O)Nc2nnc(-c3ccccc3Cl)o2)cc1 (stereo unspecified)	?	0	i	-44	-4	100*
COc1ccccc1CN(CC(=O)NCc1ccc(F)cc1)C(=O)c1csnn1	11	5	i	17	-12	i
Cc1nnc2c(NCCc3ccccc3)nc3ccccc3n12	-3	-6	i	11	-28	i
O=C(Nc1ncc(Br)s1)C(Cc1ccccc1)n1cccc1 (stereo unspecified)	16	9	i	-8	-7	100*
CC1CCCN(C(=O)Cn2nnc(-c3ccc(S(C)(=O)=O)cc3)n2)C1 (stereo unspecified)	-5	-7	i	4	3	i
CC1(O)CC2CC1C(C(=O)O)C2C(=O)O (stereo unspecified)	nt	nt	i	nt	nt	nt
O=C(Nc1ncc(S(=O)(=O)c2ccc([N+](=O)[O-])cc2)s1)c1ccc2ccccc2c1	-37	7	i	-3	-11	100*
CSc1nc2cc(Oc3cccc(Cl)c3Cl)c(Cl)cc2[nH]1	43	0	i	-24	-15	100*
CCOCCCNC(=S)Nc1ccc2nc3n(c(=O)c2c1)CCCCC3	-9	3	i	14	-29	i
COc1ccc(OC)c(NC(=O)c2ccc(OC3CSC3)cc2)c1	-29	5	i	10	6	i
COC(=O)c1cc(C(=O)N2CCN(c3cccc(C)c3C)CC2)cc([N+](=O)[O-])c1	78*	40	i	-54	47	i
CCCC(=O)N1CCN(c2ccc(NC(=O)c3cc4ccccc4o3)cc2Cl)CC1	-48	40	i	-60	-12	100*
CC(c1ccccc1)N1C(=O)c2ccc(C(=O)Nc3ccc(Br)cc3C(=O)O)cc2C1=O (stereo unspecified)	-30	-9	i	-14	-7	100*
SMILES	aSyn 5UTR inh	Jurkat NFkB inh	TMEM16A act	697 NFkB inh	KLF5 inh	TMEM16A inh
Cc1ccc(/C(O)=C2\C(=O)C(=O)N(C)C2c2cccc([N+](=O)[O-])c2)cc1 (stereo unspecified)	4	8	i	7	-12	i
Cc1ccc(CC(NC(=O)C2CCCCC2)C(=O)O)cc1 (stereo unspecified)	nt	nt	i	12	nt	nt
CC(C(=O)Nc1ccc(F)cc1Cl)N1CCN(S(=O)(=O)c2cccs2)CC1 (stereo unspecified)	nt	9	-21*	25	nt	nt
O=C(Nc1cccnc1)c1cccc(S(=O)(=O)Nc2ccccc2F)c1	nt	12	i	3	nt	nt
O=c1c2ccccc2nc(N/N=C/c2ccc(O)cc2)n1O	-44	-7	i	-8	-22	i
O=C(N/N=C/c1cccs1)C1COc2ccccc2O1 (stereo unspecified)	-21	-5	i	-62	2	i
COC(=O)C1=NNC(C(=O)OC)C1c1ccccc1 (stereo unspecified)	nt	nt	i	nt	nt	nt
CCOC(=O)N1CCN(C(=O)Cn2nc(C)n3nc(-c4ccc(CC)cc4)cc3c2=O)CC1	27	2	i	-3	-49	i
CCOc1ccc(/C=N/Nc2ccccn2)cc1OC	-177	-100	i	-90	-48	i
CCOC(=O)C1(CCCCCCOc2ccc(Cl)cc2)CO1 (stereo unspecified)	4	4	nt	4	-7	25*
COc1cc(C2c3cc(O)c(OC)cc3CC(C(=O)O)C2CO)ccc1O (stereo unspecified)	nt	nt	i	nt	nt	nt
Cc1ccc(C(=O)NCCc2ccccc2)cc1	71*	-36	i	-92	58	i
CC(C)S(=O)(=O)C1=NSC2=NC(=O)/C(=C\c3ccc(-c4ccccc4)o3)C(=N)N21	-15	nt	i	nt	-3	25*
COc1ccccc1NC(=O)c1csc(-n2nc(C)cc2C(F)(F)F)n1	6	-6	-4.7*	19	-36	i
O=C(CCNS(=O)(=O)c1cccc2nsnc12)NCc1ccc(F)cc1	20	8	i	8	-40	i
COc1ccc(CN2C(=O)[C@H]3Cc4c([nH]c5ccccc45)C(C)(C)N3C2=O)cc1	14	11	i	8	nt	25*
O=[N+]([O-])c1cc(/C=N/n2cnnc2)ccc1N1CCCC1	65*	-13	i	-14	2	i
OCCCNc1nc(-c2ccc(Cl)cc2)nc2ccccc12	19	-2	-6.3*	1	-29	i
CC(=O)Nc1ccc(NC(=O)c2sc3nc4n(c(=O)c3c2C)CCCCC4)cc1	76*	0	i	16	-2	i
COc1ccc(/C=N/NC(=O)c2nc(-c3ccccc3)n(-c3ccccc3)n2)c(O)c1	87*	21	i	-19	-15	i
COc1ccc(-c2oc3ncn(CCN4CCOCC4)c(=N)c3c2-c2ccc(OC)cc2)cc1	74*	-10	i	-29	3	i
O=C(c1ccc([N+](=O)[O-])cc1)N(Cc1cccs1)C1CCS(=O)(=O)C1 (stereo unspecified)	10	-7	i	-8	-20	i
